According to ChEMBL document CHEMBL4513216, “Probing the Open Global Health Chemical Diversity Library for Multistage-Active Starting Points for Next-Generation Antimalarials” (ACS Infect Dis, 2020):
The whole screen tested about 65,000 compounds, of which about 2,100 (3.2%) showed an effect of 50% or more. The median lay at about -52%. The list comes from a sample in which strong results are over-represented; it also holds similar structures and randomly drawn compounds.

tested on: Plasmodium falciparum; assay: Screen against P. falciparum Asexual Blood Stage (ABS), at 5uM; type: functional, Dd2; conditions: tested at 5 uM

| SMILES | INHIBITION [%] |
| --- | --- |
| O=C1CC2(CCN(Cc3ccc(Cl)s3)C2)C(=O)N1 (stereo unspecified) | -155 |
| Cc1nn(C)cc1C1=NS(=O)(=O)N(C)C(C(=O)Nc2ccc(Br)cc2)=C1 | 90 |
| NCC(=O)N1CCCCC1c1ccc(F)cc1 (stereo unspecified) | 85.3 |
| COCCN1CCC2(CC1)CC(NCc1ccc(C)s1)c1ccccc12 (stereo unspecified) | 77.2 |
| Cc1ccc(CC(=O)N2CCN(C3CCOC3=O)CC2)cc1 (stereo unspecified) | -27.2 |
| Cc1ccccc1CC(=O)N1C[C@@H](O)[C@H](N2CCN(C)CC2)C1 | -87.9 |
| O=C(c1ccncc1)N1CCN2C[C@H](Oc3cncnc3)C[C@H]2C1 | -105 |
| O=C(Cc1cccs1)N1C[C@@H]2OCCN(CC3CCCO3)[C@@H]2C1 (stereo partly specified) | -87.1 |
| CC(NCC1CCN(CCO)CC1)c1cccc(Cl)c1 (stereo unspecified) | 84.8 |
| CCC(O)CN1CCN(C(=O)Cc2ccccc2Cl)CC1 (stereo unspecified) | -113 |
| Cc1nn(C2CCCC2)c2c1C(c1ccc3c(c1)OCO3)SCC(=O)N2 (stereo unspecified) | 6.36 |
| CCc1nnc(C(C)N2CCCN(C(=O)Oc3ccccc3)CC2)o1 (stereo unspecified) | -87.2 |
| COc1ccc(CNC(C)c2ccc(Cl)cc2)c(OC)c1OC (stereo unspecified) | 80.9 |
| Cn1cc(CN2CCCC3(CCN(c4cccnc4)C3=O)C2)cn1 (stereo unspecified) | -131 |
| Cc1cccc(CN2C(=O)CC[C@H]3[C@@H]2CCN3CC(=O)N(C)C)n1 | -71 |
| CCCN1C(=O)CC2(CCCNC2)C1=O (stereo unspecified) | -90.5 |
| O=C(N1CCCC1)C1(Cc2ccc(-c3cccs3)cc2)CCNC1 (stereo unspecified) | 84.5 |
| CCC(CC)NCC(C)Oc1cccnc1 (stereo unspecified) | -116 |
| CCN1CCN(c2ccc(F)cc2C(C)NCc2ccncc2)CC1 (stereo unspecified) | 72.4 |
| Cc1ccccc1SC1CCN(C(=O)C2[C@H]3CNC[C@@H]23)CC1 (stereo partly specified) | 73.3 |
| CC(C)c1nccc(C2(c3ccccc3Cl)CCNCC2)n1 | 83.4 |
| NC(=O)CN1CCCN(C(=O)Cc2ccc3c(c2)OCCO3)CC1 | -57.5 |
| Cc1cccc(CN2C[C@H]3CCC[C@@]3(COCc3csc(C)n3)C2)n1 | 82 |
| CCCN(CC)c1cc(C2CCNCC2)nc(C)n1 | -70.1 |
| Cc1cccc(CN2CCCC2c2cccc(Nc3nccs3)n2)c1 (stereo unspecified) | 88.1 |
| Oc1cccc(CN2C[C@@H]3CC[C@H]2CN(Cc2cccnc2)C3)c1 | -14.5 |

| SMILES | INHIBITION [%] |
| --- | --- |
| CC(=O)N1CC2(CCNCC2)c2cc(Cl)ccc21 | 3.4 |
| CN1CCN(c2ccc(NC(=O)c3cccs3)c(C(F)(F)F)c2)CC1 | 73.6 |
| O=C(Nc1cccnc1)[C@H]1CN(Cc2cccs2)C[C@H]2OCC[C@@H]12 | 2.31 |
| CN(C)C[C@]12COC[C@H]1CN(Cc1ccc3ccccc3n1)C2 | 27.2 |
| Cc1noc(C)c1CN1CCCC2(C1)CN(c1nncs1)CCO2 (stereo unspecified) | -18.9 |
| NC(Cc1nc(-c2ccccc2)no1)c1ccccc1 (stereo unspecified) | -253 |
| COCCn1cc(NC(=O)NC(C)Cc2c(F)cccc2F)cn1 (stereo unspecified) | -151 |
| Cc1ccc2c(c1)C1(CCNCC1)CC2NC1CC1 (stereo unspecified) | 74.6 |
| COc1ccc(F)cc1C(=O)C1CCCN(Cc2cnc(C)s2)C1 (stereo unspecified) | -29 |
| CNS(=O)(=O)CC(=O)NC(C)Cc1ccc(Br)cc1 (stereo unspecified) | -89.6 |
| Cc1ccc(-n2cnnn2)cc1NCC(=O)Nc1cc(F)ccc1F | 72.3 |
| Cc1nn(C)c(Oc2ccc(Cl)cc2)c1CN1CCC(CN)C1 (stereo unspecified) | 92.8 |
| CCS(=O)(=O)c1nnc([C@@H](N)Cc2ccccc2)o1 | -131 |
| O[C@@]1(CNCCCOc2cccnc2)CCCN2CCCC[C@@H]21 | -36.8 |
| Cc1ccc(C(=O)N2C[C@@H]3OCCN(C(C)C)[C@@H]3C2)cn1 | -18.4 |
| Fc1ccc(CN2CCO[C@H]3[C@H](Oc4ccccn4)CC[C@@H]32)cc1 | -29 |
| OCCN1CCOC2(CCCN(c3ncc(F)cn3)C2)C1 (stereo unspecified) | 11 |
| N#Cc1cccnc1NCCNC(=O)N1CCN2CCCCC2C1 (stereo unspecified) | -90.5 |
| O=C1[C@@H]2CCN(CC3CC3)C[C@@H]2OCCN1c1cccnc1 | -73.4 |
| Cc1cc(CC(=O)N2CCN(C)[C@@H]3CS(=O)(=O)C[C@@H]32)ccc1F | -54.5 |
| Cc1nn(C)c(C)c1C(C(=O)O)N1CC=C(c2ccccc2)CC1 (stereo unspecified) | -74.2 |
| CNC(=O)[C@H]1C[C@@H]2CCN(Cc3ccncc3)C[C@H]2O1 | -70.6 |
| Cc1cccc(CN2CCC3(CCN(c4cccnc4)C3=O)C2)n1 (stereo unspecified) | -18.3 |
| COc1cccc(OC)c1CNC(Cc1ccsc1)c1ccc(C)cn1 (stereo unspecified) | 92.5 |
| O=C(CC[C@@H]1CCCN2CCCC[C@H]12)NCCc1cc(O)ncn1 | -119 |
| NCC1CCN(c2nc(C3CCCC3)nc3c2CCNCC3)C1 (stereo unspecified) | 93.5 |

| SMILES | INHIBITION [%] |
| --- | --- |
| Cc1ccc(CN2C[C@@H](OCc3ccccn3)[C@H]3COC[C@H]32)o1 | -72.9 |
| CN(CCO)Cc1cc(Cl)ccc1OCC(O)CN1CCCCCC1 (stereo unspecified) | 81.5 |
| CC(NCC1CCN(CCO)CC1)c1ccc(C(F)(F)F)cc1 (stereo unspecified) | 89.1 |
| Cc1ccc(C2(CN3CCN(Cc4cncn4C)CC3)CC2)cc1 | 73.2 |
| COc1ccc(F)cc1CN1CCC(O)(CN2CCCCC2)C1 (stereo unspecified) | 70.9 |
| Cc1noc(C)c1CN1CCO[C@H]2[C@H](Oc3ccccn3)CC[C@@H]21 | -42.5 |
| O=C(NCCc1ccccn1)[C@@]12CCO[C@@H]1CCN(C1CCC1)C2 | 44.6 |
| Cc1noc(C)c1CN1CCO[C@H]2CNC[C@H]21 | -38.6 |
| CCOc1ccc(CNCCCn2ccnc2)cc1Br | 80.1 |
| Cc1ncc2c(c1CNC(=O)C1(C)CC1)CCNC2 | -29.6 |
| Cc1ccc(OCC(=O)N2CCN[C@H]3CS(=O)(=O)C[C@H]32)cn1 | -103 |
| CN(CCO)C[C@@H]1CN(Cc2ccccc2-c2ccccc2)C[C@@H]1CO | 87.6 |
| CC(O)c1cccc(Nc2nc(NCCO)c3ccccc3n2)c1 (stereo unspecified) | 89.4 |
| Cc1ccc(C(O)CN2CCN(Cc3nccn3C)CC2)cc1C (stereo unspecified) | 80.4 |
| O=C(C[C@@H]1COC[C@H]2CN(Cc3cccnc3)C[C@@H]12)N1CCCC1 | -133 |
| c1cncc(CN2CCO[C@@H]3CN(Cc4ccoc4)CC[C@@H]3C2)c1 | 30.1 |
| Cc1ccc(CN2Cc3nnn(C)c3C(COCCN(C)C)C2)s1 (stereo unspecified) | 73.9 |
| Cc1cc(N2CCC(NCCOc3ccccc3)CC2)nc(C)n1 | 75.1 |
| CCN1CCC2(COCc3cnc(NCC4CC4)nc32)C1 (stereo unspecified) | 1.43 |
| O=C(C1CCC1)N1CCC2(CC1)OCCO2 | -22.7 |
| Cc1cc(C[C@@H]2CCC[C@H]2NCc2cc(C)c(O)c(C)c2)on1 | 79.9 |
| CCOC(=O)C1(Cc2ccccc2)CCCN(Cc2nccn2CC)C1 (stereo unspecified) | 71.1 |
| CN(Cc1ccco1)[C@@H]1CN(Cc2cccnc2)[C@@H]2CCCO[C@H]12 | -40.9 |
| Cc1c(C(=O)N2CCC(N3CCCCC3)CC2)n(C)c2ccc(Cl)cc12 | 88 |
| CCc1nnc(CN(C)C(=O)CN2CC(c3ccccc3)CC2=O)o1 (stereo unspecified) | -112 |
| Cc1noc([C@]23COC[C@H]2CN(C(C)C)C3)n1 | -38.3 |

| SMILES | INHIBITION [%] |
| --- | --- |
| Nc1nc(N)c2c(n1)OC1(COCCN(Cc3nccs3)C1)C2 (stereo unspecified) | -134 |
| O=C(COc1cccc(F)c1)N1C[C@@H](O)[C@H](N2CCOCC2)C1 | -17.5 |
| CN(C)CCNC(=O)c1ccn(-c2ccc3ccccn23)n1 | 84 |
| CNC(=O)[C@@H]1C[C@H]2CN(C(=O)c3ccccn3)C[C@H]2N1C(C)C | -23 |
| CNC(=O)[C@H]1C[C@@H]2CN(Cc3c(C)noc3C)C[C@@H]2N1C(C)=O | -19.9 |
| c1ccc(CN2CCC3(CC2)CCN(Cc2cccs2)C3)nc1 | 54.8 |
| COCCN1CCO[C@H]2CN(C(=O)c3ccncc3F)C[C@H]21 | -230 |
| CC(C)c1cc(N2CCCC3(CCN(C)C3)C2)ncn1 (stereo unspecified) | -28.1 |
| O=C(C1CC1)N1CCC2(CC1)OCCO2 | -77.4 |
| CSCCCN1CC[C@@]2(O)CCN(c3ncccn3)C[C@H]2C1 | 16.4 |
| CCOC(=O)[C@@H]1[C@@H](c2ccccc2)CN2CCN(C(=O)N(C)C)C[C@H]12 | -64 |
| Cc1ccc2c(c1)C1(CCNCC1)CC2NCCO (stereo unspecified) | -23.2 |
| c1cncc(N2CC[C@@H]3CN(CC4CC4)C[C@@H]3C2)c1 | 6.94 |
| O=C(CCc1ccsc1)N1CCC(C(=O)O)(c2ccccc2)CC1 | -103 |
| CC(C)N1CCCCC1c1nc(N(C)C)ncc1I (stereo unspecified) | 72 |
| CCCC1CCCN(Cc2csc(-c3ncccn3)n2)CC1 (stereo unspecified) | 74.9 |
| Cc1ccc(CNC(C)c2cc(F)ccc2N2CCN(C)CC2)o1 (stereo unspecified) | 83.7 |
| O=C1CO[C@@H]2CN(Cc3nccs3)C[C@H]2N1Cc1ccncc1 | -59.6 |
| O=C(Nc1cccnc1)[C@H]1CN(Cc2nccs2)C[C@H]2OCC[C@@H]12 | -93.3 |
| CN1C(=O)CCC12CCCN(Cc1nccs1)C2 (stereo unspecified) | -74.2 |
| Cc1ncc2c(c1CNC(=O)C1(C)CCCCO1)CCNC2 (stereo unspecified) | -63.8 |
| CCn1cc(CN2CCCC(COc3ccccc3F)C2)cn1 (stereo unspecified) | 72.7 |
| CN(C)[C@@H]1CN(C(=O)Cc2ccccc2)[C@@H]2CCCO[C@H]12 | -9.86 |
